# PubChem BioAssay (Tox21)
# Where “and” joins values, the source holds several entries; their conditions need not be identical. Equal values may be shown once. Unmarked numbers belong to inactive results. Inconclusive results are not listed. Calls of active or inactive are those of the source. The call rests on the fitted dose curve; in most records, active means well fitted activation curve with a large enough effect in the repeat runs; inconclusive means weak or mixed curves; inactive means flat fitted curve, though single readings scatter. Starred links: 1 amine or outer side, 2 acyl side, 3 side chain; linkers in the order of their positions; H or OH if unused. Positions of bridges follow the written chain, without caps; N, C: chain ends. Non-standard residues stand in square brackets, D forms with d. Residues, ends and D or L forms follow the SMILES beside them. Chains are numbered I, II in the order given. Actinocin(9to1) = Cc1c2oc3c(C)ccc(C(=O)[*:1])c3nc-2c(C(=O)[*:2])c(N)c1=O; NMeV = CN[C@H](C(=O)O)C(C)C; Sar = CNCC(=O)O
# Assay: A CellTox Green Cytotoxicity Assay to monitor cytotoxicity in HepG2 cells - 0 hour (AID 1224882); further: nearly all actives have a fitted effect of over 35% in size
# Conditions: CellTox Green fluorescence; series mostly up to 76.8 µM; cytotoxicity: at the top concentration
# Procedure, shortened: (§1)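 Fluorescent DNA-binding dye, 600 HepG2 cells/well, 5 h preincubation then compound in DMSO; same plates read at 0–40 h, 37 C.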
# On the % scale 0 is the no-effect control and ±100 the full control effect.
Structure (SMILES),cytotoxicity,Potency
CC(C)(C)NCC(O)c1cc(O)cc(O)c1 (stereo unspecified),-15% [at 35.3 µM],
"Cc1c2oc3c(C)ccc(C(=O)N[C@@H]4C(=O)N[C@H](C(C)C)C(=O)N5CCC[C@H]5C(=O)N(C)CC(=O)N(C)[C@@H](C(C)C)C(=O)O[C@@H]4C)c3nc-2c(C(=O)N[C@@H]2C(=O)N[C@H](C(C)C)C(=O)N3CCC[C@H]3C(=O)N(C)CC(=O)N(C)[C@@H](C(C)C)C(=O)O[C@@H]2C)c(N)c1=O (I: T[dV]P[Sar][NMeV] / II: T[dV]P[Sar][NMeV]; ester I:1-I:C, II:1-II:C; linker I:N-II:N via Actinocin(9to1))",,inactive
CC(C)(C)NCC(O)COc1ccccc1OCC1CCCO1 (stereo unspecified),-13.2% [at 35.3 µM],
C=CS(=O)(=O)O,-3.71%,
CC(=O)C1=C(C)[C@@H]2C[C@@]3(C1)[C@H](C)CC[C@H]3C2(C)C,,inactive
O=S(=O)(O)c1ccc2nc(-c3ccccc3)[nH]c2c1,,inactive
C1COC(NC(C2CC2)C2CC2)=N1,2.07% [at 35.3 µM],
Cc1cc(OCCOCC[N+](C)(C)Cc2ccccc2)ccc1C(C)(C)CC(C)(C)C,,inactive
CCN(CC)C(=O)Nc1ccc(OCC(O)CNC(C)(C)C)c(C(C)=O)c1 (stereo unspecified),-12.5% [at 35.3 µM],
CCCOC(=O)c1cc(O)c(O)c(O)c1,,inactive
CC(C)(C)c1ccccc1,-4.96%,
Nc1nc2ccccc2[nH]1,,inactive
c1ccc2c(c1)CCCC2C1=NCCN1 (stereo unspecified),-2.11% [at 35.3 µM],
O=C(Cl)c1cccc(C(=O)Cl)c1,,inactive
CC[C@@H](N)CO,-5.33%,
Cc1ccc(-c2cc(C(F)(F)F)nn2-c2ccc(S(N)(=O)=O)cc2)cc1,,inactive
CCCCCCCCCCCCCC[P+](CCCC)(CCCC)CCCC,,inactive
CCC(CO)(CO)COCC(CC)(CO)CO,0.533%,
O=C(O)Cn1cnnn1,-3.76% [at 35.3 µM],
Oc1ccc(Cl)cc1Cc1cc(Cl)ccc1O,,inactive
c1cnc2cc3c(cc2n1)C1CNCC3C1,0.229% [at 35.3 µM],
C=C(C)C(=O)O,,inactive
CCN(CC)c1ccc2c(C)cc(=O)oc2c1,,inactive
CCOC(=O)C(C)C(C)=O (stereo unspecified),7.23%,

# Assay: A CellTox Green Cytotoxicity Assay to monitor cytotoxicity in HepG2 cells - 32 hour (AID 1224883); further: nearly all actives have a fitted effect of over 50% in size; further: potency means the concentration at half of the fitted maximal effect
# Conditions: CellTox Green fluorescence; series mostly up to 76.8 µM; cytotoxicity increase: at the top concentration
# Procedure, shortened: as §1
Structure (SMILES),cytotoxicity increase,Potency
CC(C)(C)NCC(O)c1cc(O)cc(O)c1 (stereo unspecified),-20.1% [at 35.3 µM],
"Cc1c2oc3c(C)ccc(C(=O)N[C@@H]4C(=O)N[C@H](C(C)C)C(=O)N5CCC[C@H]5C(=O)N(C)CC(=O)N(C)[C@@H](C(C)C)C(=O)O[C@@H]4C)c3nc-2c(C(=O)N[C@@H]2C(=O)N[C@H](C(C)C)C(=O)N3CCC[C@H]3C(=O)N(C)CC(=O)N(C)[C@@H](C(C)C)C(=O)O[C@@H]2C)c(N)c1=O (I: T[dV]P[Sar][NMeV] / II: T[dV]P[Sar][NMeV]; ester I:1-I:C, II:1-II:C; linker I:N-II:N via Actinocin(9to1))",,21.3 nM (active)
C#CC(C)(CC)OC(=O)c1ccccc1C(=O)O (stereo unspecified),-0.976% [at 35.3 µM],
CC(C)(C)NCC(O)COc1ccccc1OCC1CCCO1 (stereo unspecified),-1.25% [at 35.3 µM],
COc1ccc(Cc2cnc(N)nc2N)cc1OC,-22.1% [at 35.3 µM],
C=CS(=O)(=O)O,-6.75%,
CC(=O)C1=C(C)[C@@H]2C[C@@]3(C1)[C@H](C)CC[C@H]3C2(C)C,28.7%,
O=S(=O)(O)c1ccc2nc(-c3ccccc3)[nH]c2c1,,inactive
Cc1scc2c1N(C(=O)CN1CCN(C)CC1)c1ccccc1NC2=O,-5.7% [at 35.3 µM],
COC(c1ccccc1)(c1ccccc1)[C@H](Oc1nc(C)cc(C)n1)C(=O)O,-23.3% [at 35.3 µM],
OCCN1CCNCC1,,inactive
C1COC(NC(C2CC2)C2CC2)=N1,-13.3% [at 35.3 µM],
Cc1cc(OCCOCC[N+](C)(C)Cc2ccccc2)ccc1C(C)(C)CC(C)(C)C,,15.4 µM (active) and 9.52 µM (active)
CC(=O)CC(=O)Nc1ccc2[nH]c(=O)[nH]c2c1,-14%,
CCN(CC)C(=O)Nc1ccc(OCC(O)CNC(C)(C)C)c(C(C)=O)c1 (stereo unspecified),-14.9% [at 35.3 µM],
CCCOC(=O)c1cc(O)c(O)c(O)c1,,inactive
CN1C(=O)c2ccc([N+](=O)[O-])cc2C1=O,-2.68%,
CC(C)(C)c1ccccc1,-7.02%,
Nc1nc2ccccc2[nH]1,,inactive

Structure (SMILES),cytotoxicity increase,Potency
c1ccc2c(c1)CCCC2C1=NCCN1 (stereo unspecified),-9.33% [at 35.3 µM],
O=C(Cl)c1cccc(C(=O)Cl)c1,,inactive
CCc1cc(C(C)(C)C)c(O)c(C(C)(C)C)c1,,inactive
CC[C@@H](N)CO,0.939%,
Cc1ccc(-c2cc(C(F)(F)F)nn2-c2ccc(S(N)(=O)=O)cc2)cc1,,48.8 µM (active) and 49 µM (active)
CCCCCCCCCCCCCC[P+](CCCC)(CCCC)CCCC,,19.4 µM (active) and 15.5 µM (active)
CCC(CO)(CO)COCC(CC)(CO)CO,-5.83%,
Nc1cc(S(=O)(=O)O)cc2cc(S(=O)(=O)O)cc(O)c12,,inactive
O=C(O)Cn1cnnn1,-10.1% [at 35.3 µM],
Oc1ccc(Cl)cc1Cc1cc(Cl)ccc1O,18.2% [at 35.3 µM],
c1cnc2cc3c(cc2n1)C1CNCC3C1,-6.83% [at 35.3 µM],
C=C(C)C(=O)O,,inactive
CCN(CC)CCOc1ccc(/C(=C(\Cl)c2ccccc2)c2ccccc2)cc1,,17.7 µM (active) and 21.3 µM (active)
NCCCCCC(=O)O,-16.8% [at 35.3 µM],
CC(C)CCOC(=O)c1ccc(N(C)C)cc1,-0.524% [at 35.3 µM],
CCN(CC)c1ccc2c(C)cc(=O)oc2c1,,inactive
CCCNC(C)C(=O)Nc1ccccc1C (stereo unspecified),-2.46% [at 35.3 µM],
CCOC(=O)C(C)C(C)=O (stereo unspecified),12.9%,
